Assay outcomes (PubChem)
Compounds with a hit are over-represented: about 10% of the library has one in this group of screens.
NPR1 antag = Natriuretic polypeptide receptor (hNpr1) antagonism - Primary qHTS; HEK293 hNpr1 GloSensor cGMP, ANP-stimulated luminescence; 1.6% of 76,000 active; Atrial natriuretic peptide receptor 1 (Homo sapiens), P16066; Potency, µM (series often up to 46.3 µM), inactives show at the highest dose activity change, negative = inhibition, most hits filed as inhibitors; calls by dose curve; note: % is set by controls: 0 for no effect and ±100 for the full control effect; nearly all actives have a fitted effect of over 60% in size
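HEK293 cells stably expressing human Npr1 and cGMP GloSensor pGS-40F, loaded 2 h with 2% GloSensor reagent, given compound 30 min at room temperature. Luminescence read before and 20 min after 0.1 nM hNppA.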
NIH3T3 tox = Cytotoxic Profiling in NIH 3T3 Cell Line of Diverse Libraries Using Quantitative High-Throughput Screening; NIH 3T3 viability, CellTiter-Glo ATP luminescence, 48-72 h; Potency, µM (series often up to 96.7 µM), for inactives: top-dose activity change, negative = cytotoxicity, most hits filed as inhibitors; 4.3% of 94,000 active; note: % is set by controls: 0 for no effect and ±100 for the full control effect; nearly all actives have a fitted effect of over 55% in size
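First NIH 3T3 cells are plated at 400 cells/well; next compound is pinned in; then plates incubate 48 or 72 hr at 37 °C; finally CellTiter-Glo is added and luminescence read after 10 min.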
HEK cytotox = Cytotoxic Profiling in HEK 293 Cell Line of Diverse Libraries Using Quantitative High-Throughput Screening; AID 1345083, 2018; Potency, µM (top dose mostly 115 µM), for the others: at the top dose activity change, negative = cytotoxicity, hits mostly inhibitors; HEK 293 viability, ATP luminescence (CellTiter-Glo), 48-72 h; 6.6% of 94,000 active; note: % is set by controls: 0 for no effect and ±100 for the full control effect; nearly all actives have a fitted effect of over 60% in size
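HEK 293 cells seeded at 250 cells/well were exposed to compound for 48 or 72 hr at 37 degree Celsius. Viability taken as ATP content by CellTiter-Glo luminescence.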
GPT2 inh = Primary qHTS assay for inhibitors of Glutamate pyruvate transaminase 2 (GPT2) | Alanine aminotransferase 2 (Homo sapiens), Q8TD30 | Recombinant GPT2, coupled pyruvate oxidase/HRP Amplex Red fluorescence | Potency, µM (highest dose often 57.7 µM), without a hit: top-dose activity change, negative = inhibition, hits mostly inhibitors | 0.25% of 100,000 active | AID 1671188, 2021; note: % is set by controls: 0 for no effect and ±100 for the full control effect; nearly all actives have a fitted effect of over 60% in size
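Fluorescence of coupled pyruvate oxidase/HRP/Amplex Red system (50uM Amplex, 30 min, dark) reports pyruvate formed by GPT2. Enzyme reaction: 10ng/uL GPT2, 2mM L-alanine, 250uM a-KG, 30 min room temperature, pH 7.5; 50uM AOA control.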
FLuc inh-1 = Firefly luciferase inhibition profiling of diverse chemical library using quantitative high-throughput screening. Potency, µM (highest dose often 115 µM), usual class: inhibitors. 2.5% of 76,000 active. AID 1347043, 2019. purified P. pyralis luciferase, luminescence, biochemical; note: % is set by controls: 0 for no effect and ±100 for the full control effect; nearly all actives have a fitted effect of over 65% in size
Target sequence (P08659 whole entry, looked up): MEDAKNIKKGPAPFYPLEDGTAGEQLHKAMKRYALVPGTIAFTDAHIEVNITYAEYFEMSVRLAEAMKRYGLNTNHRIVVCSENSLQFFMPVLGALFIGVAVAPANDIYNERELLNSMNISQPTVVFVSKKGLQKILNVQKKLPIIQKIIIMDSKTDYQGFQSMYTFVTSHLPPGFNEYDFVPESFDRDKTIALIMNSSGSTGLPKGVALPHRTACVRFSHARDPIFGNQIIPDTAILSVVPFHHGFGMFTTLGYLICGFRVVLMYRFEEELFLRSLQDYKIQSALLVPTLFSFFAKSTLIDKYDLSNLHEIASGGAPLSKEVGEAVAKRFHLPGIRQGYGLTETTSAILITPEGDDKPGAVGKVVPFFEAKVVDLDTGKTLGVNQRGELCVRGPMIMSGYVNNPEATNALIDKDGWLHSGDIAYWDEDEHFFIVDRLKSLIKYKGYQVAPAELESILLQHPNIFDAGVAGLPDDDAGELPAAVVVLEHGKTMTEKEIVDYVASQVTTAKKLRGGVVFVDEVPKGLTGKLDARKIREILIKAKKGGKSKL
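Inhibitors were tested against purified firefly luciferase in a biochemical, low-substrate format (both substrates at 10uM) and luminescence measured with a CCD imager.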
FLuc SDR -ATP = Firefly luciferase (FLuc-C-HiBiT) SDR gain of signal screen - without ATP. shares compounds with FLuc inh-1. Purified FLuc-C-HiBiT, Nano-Glo HiBiT luminescence, no ATP. Potency, µM (top dose mostly 32.7 µM), inactives show top-dose activation (signal gain), actives largely listed as activators. 7.8% of 1,300 active; note: nearly all actives have a fitted effect of over 55% in size
FLuc SDR ATP = Firefly luciferase (FLuc-C-HiBiT) SDR gain of signal screen - plus ATP | shares compounds with FLuc inh-1 | purified FLuc-C-HiBiT + ATP, HiBiT complementation luminescence | Potency, µM (highest dose often 32.7 µM), for inactives: at the top dose activation (gain of signal), most hits filed as activators | 8.7% of 1,300 active;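 note: signal reports ligand binding via conformational change of the enzyme rather than luciferase catalysis; % of control where 0% means no effect; nearly all actives have a fitted effect of over 55% in size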
FLuc inh-2 = Firefly luciferase (FLuc-C-HiBiT) enzymatic inhibition screen - Functional assay. shares compounds with FLuc inh-1. purified FLuc-C-HiBiT enzyme, luciferin luminescence. Potency, µM (series often up to 32.7 µM), for the others: at the top dose activity change, negative = inhibition, actives largely listed as inhibitors. 42% of 1,300 active; note: % is set by controls: 0 for no effect and ±100 for the full control effect; nearly all actives have a fitted effect of over 70% in size
Numbers without * were called inactive; i = inactive; ? = inconclusive; . = no result given; [ ] = remark or other dose. Unless noted, calls come from the whole dose curve; as a rule, active = well fitted curve in the direction sought with a large enough effect; inconclusive = small, poorly fitted or top-dose-only effect, or another doubt; inactive = no such curve, though single readings can be large; an effect the other way counts as inactive or inconclusive. Potency is the fitted concentration of half-maximal effect.

SMILES	NPR1 antag	NIH3T3 tox	HEK cytotox	GPT2 inh	FLuc inh-1	FLuc SDR -ATP	FLuc SDR ATP	FLuc inh-2
c1ccc(COc2ccc(CN3CCSCC3)cc2)nc1	3%	i	?	2%	10µM*	21%	15%	?
CC(=O)NC1(C)CCN(Cc2cccc(-c3ccc4c(ccn4C)c3)c2)C1 (configuration not stated)	?	79µM*	89µM*	2%[88.5 µM]	14µM*	15%[49.3 µM]	?	10µM*
O=C(O)C1CCc2nc(N3CCN(C(=O)C4CCC4)CC3)sc2C1 (configuration not stated)	-1%	?	-1%	i	6.3µM*	13%	?	8.8µM*
Cc1ccc(C#N)c(NCc2cccnc2N2CCN(c3ccccn3)CC2)n1	-19%	?	?	-5%[11.5 µM]	i	.	.	.
CCN1CCN(C(=O)c2cc(-c3cc(Cl)cc(Cl)c3)c3nncn3n2)CC1	.	?	-7%	i	.	.	.	.
O=C(NCc1cccc(Cl)c1)C1CCCN(c2nn3cc(-c4ccc(F)cc4)nc3s2)C1 (configuration not stated)	.	.	.	.	.	21%	?	?
Cc1ccccc1[C@@H]1CN(C(=O)CCC(=O)NC2CCCC2)C[C@H]1C(=O)O	0%	-11%	-11%	i[11.5 µM]	i	.	.	.
CCOc1ccccc1CNC(=O)[C@@]12CCCC[C@H]1N(CCOC)C(=O)CC2	-2%	?	?	2%	i	.	.	.
CN1c2cc(C(=O)Nc3ccc4c(c3)OCCO4)ccc2C(=O)N2CCCC21 (configuration not stated)	-12%	?	-27%	-1%	14µM*	28%	?	7.9µM*
CCOc1ccc(-c2cc3c(=O)n(CCNC(=O)c4ccncc4)ccn3n2)cc1	-17%	-6%	?	-1%	6.3µM*	?	?	3.5µM*
CCOc1cc(C(=O)Nc2ccc(Cl)c(-c3nc4ccccc4[nH]3)c2)cc(OCC)c1OCC	.	.	.	2%	.	.	.	.
O=C(O)c1ccnc(-c2ccnc(NCCN3CCCCC3=O)n2)c1	-3%	-4%	i	i[11.5 µM]	1.4µM*	20%	11µM*	?
COc1ccc(CC(=O)Nc2ccc(-c3nc4ccccc4s3)cc2Cl)cc1OC	.	.	.	.	.	15%	11%	-19%
Cc1cc(-c2ccc(F)c(C(N)=O)c2)cc(C(C)(C)C)c1	11%	?	45µM*	1%[11.5 µM]	i	.	.	.
CC(C)c1cccc(NC(=O)C2CCN(C(=O)c3ncn4c3COC(c3ccccc3)C4)CC2)c1 (configuration not stated)	-15%	4%	?	i	3.5µM*	13%	?	7.9µM*
CNC(=O)c1cc(C2CC2)nc2onc(C3CCN([S+](=O)([O-])C(C)C)C3)c12 (configuration not stated)	.	-14%	-12%	.	.	.	.	.
CN1CCC(NC(=O)C2(C)CN(C)Cc3ccc(Nc4ccccc4)nc32)CC1 (configuration not stated)	1%[70.6 µM]	?	?	i	i	.	.	.
Cc1ccc2nc(-c3ccc(NC(=O)COc4ccc(Br)cc4Br)cc3)sc2c1	.	.	.	.	.	?	?	3.5µM*
O=C1Nc2ccccc2C(O)(c2ccccc2)C1O (configuration not stated)	.	.	.	-4%	.	.	.	.
O=C(CCc1ccccc1)N1CCC(n2cc(-c3nc(-c4ccccc4)no3)nn2)C1 (configuration not stated)	0%	-28%	?	i	i	.	.	.
O=C1COc2ccc(Nc3ccccc3)nc2CN1CCOc1ccccc1	?	?	?	-19%[88.5 µM]	?	.	.	.
OC(c1nc(Nc2ccc(Oc3ccccc3)cc2)n[nH]1)C1CC1 (configuration not stated)	-22%[70.6 µM]	?	?	-10%[88.5 µM]	14µM*	17%[49.3 µM]	11%[49.3 µM]	?
O=C(NCc1ccccc1F)c1ccc2c(c1)CN(Cc1cccc(F)c1)CCO2	-12%	?	?	i	i	.	.	.
C[C@@H]1C(=O)O[C@H]2[C@H]1CC[C@@]1(C)Cc3sc(NC(=O)c4ccncc4)nc3[C@@H](C)[C@H]21	?	?	56µM*	?	0.5µM*	?	?	0.57µM*
O=C(c1ccc(Cl)nc1)N1CCN(c2ccnc3ccnn23)CC1	.	-1%	-10%	i	.	.	.	.
CC(=O)Nc1cc(-c2nc3ccccc3s2)ccc1C	.	.	.	.	.	29%	20%	?
O=C(NCc1ccncc1)C1CCN(C(=O)c2ncn3c2COC(c2ccccc2)C3)CC1 (configuration not stated)	?	-14%	-2%	-1%	2.8µM*	20%	0.88µM*	1.8µM*
Cc1ccccc1CN1CCC2(CC1)COCCN2C(=O)OCc1ccccc1	-17%[70.6 µM]	?	100µM*	-5%[88.5 µM]	i	.	.	.
COc1cccc(CC(=O)N2CCCCCCNC(=O)CC2c2ccccc2)c1 (configuration not stated)	4%	-11%	-12%	i	i	.	.	.
CCc1nc2c(c(-c3ccc(O)cc3)n1)CCN(Cc1cncs1)CC2	6%	-22%	1%	i	i	.	.	.
